KCNQ2 pot: potentiators of rat KCNQ2 potassium channel; O88943; CHO-K1 KCNQ2, FluxOR thallium flux fluorescence; stronger effect = higher value; B-score at 10 µM; 0.54% of 310,000 active; AID 2239;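 active means fluorescence ratio B-score at least 3 SD of library B-scores, with initial fluorescence B-score within 3 of them, cut at about 5.3 in these data; same plate scores as AID 2156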;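 further: B-score of peak minus minimum over baseline fluorescence ratio after K+ and Tl+ stimulus; positive B-score means potentiation of KCNQ2 with more thallium influx and brighter signal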
KCNQ2 block: inhibitors of rat KCNQ2 potassium channel | CHO-K1 KCNQ2, FluxOR thallium flux, 20 min; stronger effect = lower value | 1.1% of 310,000 active | B-score at 10 µM | O88943;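 active means fluorescence ratio B-score at most minus 3 library SDs, with starting brightness B-score within 2 library SDs, cut at about -5.5 in these data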
Kir21 confirm: confirmation of mouse Kir2.1 potassium channel inhibitors; 41% of 2,300 active; Kir2.1-expressing cells, FluxOR thallium flux fluorescence; stronger effect = lower value; Tl flux remaining, % of negative control (stronger effect = lower value), % at 10 µM; shares compounds with KCNQ2 pot;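 active means Primary-screen hit whose thallium flux fell at least 3 control SD below untreated wells in both duplicates, with normal baseline fluorescence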;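 further: 0% = blank wells without stimulus and 100% = stimulated no-compound controls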
HEK293 ctr: parental HEK293 activity in Kir2.1 inhibitor counter-screen. 19% of 2,300 active. shares compounds with KCNQ2 pot. parental HEK293 cells, FluxOR thallium flux fluorescence; 0% = unstimulated blank wells. FluxOR signal as % of negative control (100 = no effect), % at 10 µM;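 active means dye signal at least 3 control SD above or below untreated wells in both duplicates, raw fluorescence within 3, either direction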;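 further: percent is based on the flux ratio of peak minus minimum fluorescence over baseline F0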
CHO-K1 Tl ctr: counter-screen for KCNQ2 potentiators: effect in parental CHO-K1 cells; shares compounds with KCNQ2 pot; FluxOR thallium flux fluorescence; zero = vehicle mean+3SD, 100% = vehicle-minus-blank window; activity increase over 3SD of controls, % at 10 µM; 43% of 1,200 active;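 active means signal rise of at least 3 SD above the untreated control mean, in both duplicate wells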;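 further: counter screen of KCNQ2 potentiator hits so any rise reflects channel-independent effects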
KCNQ1 sel pot: selectivity of KCNQ2 potentiators: effect on human KCNQ1; activation over 3SD threshold, % at 10 µM; shares compounds with KCNQ2 pot; CHO KCNQ1 stable, FluxOR thallium flux fluorescence; beyond 3SD, as % of vehicle-control signal; 28% of 1,200 active; AID 2283;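 active means fluorescence ratio rise of at least 3 SD of vehicle wells above their mean, in both replicate wells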;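 further: 0% = vehicle mean plus 3 SD and 100% = vehicle minus unstimulated blank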
KCNQ2 pot confirm: rat KCNQ2 channel potentiator confirmation. shares compounds with KCNQ2 pot. CHO-KCNQ2 cells, FluxOR thallium flux fluorescence. potentiation, less the hit threshold, % at 10 µM. 68% of 1,200 active. AID 2287;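 active means fluorescence ratio rising 3 SD or more over the vehicle control mean in both replicates, plus primary screen hit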;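 further: peak minus minimum thallium fluorescence divided by baseline after K/Tl stimulus; 0% = vehicle mean plus 3 SD and 100% = vehicle minus unstimulated blank difference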
Kir2-1 sel: selectivity of KCNQ2 potentiators: effect on mouse Kir2.1. HEK293 Kir2.1, FluxOR thallium flux fluorescence. shares compounds with KCNQ2 pot. activity over 3SD threshold, % at 10 µM. 2% of 1,200 active;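 active means fluorescence ratio rise of at least 3 SD above the vehicle-control mean, seen in both replicates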;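 further: 0% = vehicle mean plus 3 SD and 100% = vehicle minus no-stimulus blank window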
KCNQ2 W236L pot: KCNQ2 potentiators acting on retigabine-insensitive rat KCNQ2 W236L mutant; shares compounds with KCNQ2 pot; CHO KCNQ2-W236L, automated patch clamp current; current increase over 3SD of negative controls (%), stronger effect = higher value, % at 25 µM; 10% of 940 active;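 active means current increase at least 3 SD of the untreated controls above them in both duplicate recordings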
Target sequence (O88943 whole entry W236L, looked up): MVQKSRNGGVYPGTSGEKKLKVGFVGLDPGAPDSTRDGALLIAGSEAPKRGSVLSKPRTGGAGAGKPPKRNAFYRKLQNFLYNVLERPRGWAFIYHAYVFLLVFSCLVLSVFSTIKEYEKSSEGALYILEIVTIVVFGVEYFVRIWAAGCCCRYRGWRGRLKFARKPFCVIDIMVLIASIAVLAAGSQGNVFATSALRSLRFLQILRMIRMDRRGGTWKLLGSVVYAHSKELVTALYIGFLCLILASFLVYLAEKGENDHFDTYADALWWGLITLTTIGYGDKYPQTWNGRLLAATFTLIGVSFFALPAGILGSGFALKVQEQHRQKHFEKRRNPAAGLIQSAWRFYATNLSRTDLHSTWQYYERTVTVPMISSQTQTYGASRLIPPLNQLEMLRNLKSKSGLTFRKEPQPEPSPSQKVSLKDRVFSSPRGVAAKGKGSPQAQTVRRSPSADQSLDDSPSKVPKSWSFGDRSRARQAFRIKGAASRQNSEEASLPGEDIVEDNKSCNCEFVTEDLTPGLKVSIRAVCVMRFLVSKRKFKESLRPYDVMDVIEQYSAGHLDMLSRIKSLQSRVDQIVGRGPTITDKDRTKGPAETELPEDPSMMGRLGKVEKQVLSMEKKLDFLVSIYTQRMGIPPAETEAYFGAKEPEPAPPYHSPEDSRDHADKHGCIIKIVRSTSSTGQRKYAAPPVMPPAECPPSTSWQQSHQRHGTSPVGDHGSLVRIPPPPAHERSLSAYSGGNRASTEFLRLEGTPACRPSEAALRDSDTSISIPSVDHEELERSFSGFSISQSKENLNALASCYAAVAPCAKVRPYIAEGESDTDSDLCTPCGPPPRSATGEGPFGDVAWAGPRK
The depositor's hits bear a star; i = inactive; · = no result shown. Only some compounds are listed: those with a hit (about 1.6% of all), similar ones and a draw of the others.

SMILES	KCNQ2 pot	KCNQ2 block	Kir21 confirm	HEK293 ctr	others
CCOC(=O)CC1COc2ccccc2N1C(=O)c1ccc(F)cc1 (configuration not stated)	·	i	·	·
O=C(NC1CCCCCC1)C1CCN(C(=O)c2ccc(Br)cc2)CC1	0.32	i	·	·
Cc1ccc(Oc2cc(C)nc(-c3ccccc3O)n2)cc1	·	i	·	·
COc1cc(C(=O)ON=C2C=C(C)C(=O)C(C)=C2)cc(OC)c1OC	0.7	i	·	·
CCC(=O)OCc1cc2cccc(C)c2[nH]c1=O	0.29	i	·	·
O=C(O)CCCn1cc(NC(=O)COc2ccc(F)cc2)cn1	·	i	·	·
O=C(Oc1c(Cl)cc(Cl)c2cccnc12)c1cccs1	11*	i	i	i	CHO-K1 Tl ctr=-5;KCNQ1 sel pot=-38;KCNQ2 pot confirm=-34;Kir2-1 sel=-41
Cc1ccc(S(=O)(=O)NCc2ccccc2)cc1C(=O)N1CCCCC1	1.6	i	·	·
Nc1[nH]n2c(=O)cc(-c3ccccc3)nc2c1N=Nc1ccc(S(N)(=O)=O)cc1	1.4	i	·	·
Cc1cc(C(=O)OCC(=O)Nc2ccc(F)cc2)c(C)o1	5.7*	i	i	i	CHO-K1 Tl ctr=74*;KCNQ1 sel pot=-10;KCNQ2 pot confirm=-3;Kir2-1 sel=-34;KCNQ2 W236L pot=i
CCc1nc(SCC(=O)N2CCC(C)CC2)c2c(=O)n(C)c(=O)n(C)c2n1	16*	i	i	i	CHO-K1 Tl ctr=-7;KCNQ1 sel pot=-26;KCNQ2 pot confirm=81*;Kir2-1 sel=-18;KCNQ2 W236L pot=i
CC(CCc1ccc(O)cc1)NCCc1ccc(O)c(O)c1 (configuration not stated)	0.9	i	·	·
Cc1cc(C)c(NC(=O)C(C)c2cccc(C(=O)c3ccccc3)c2)c(C)c1 (configuration not stated)	23*	i	i	i	CHO-K1 Tl ctr=54*;KCNQ1 sel pot=-9;KCNQ2 pot confirm=54*;Kir2-1 sel=-31;KCNQ2 W236L pot=i
S=c1[nH]nc(-c2cc(-c3ccccn3)nc3ccccc23)o1	0.83	i	·	·
CCOC(=O)Cn1nnc2c(sc3nc4c(c(-c5ccccc5)c32)CCC4)c1=O	·	i	·	·
Cc1ccc(C(=O)NC(C)c2ccc3c(c2)OCO3)s1 (configuration not stated)	3.1	i	·	·
Cc1ccc(N2C(=O)N(CC(=O)NC(N)=O)C(=O)C2C)cc1 (configuration not stated)	1.7	i	·	·
COC(=O)C(Cc1ccccc1)N1CCS(=O)(=O)CC1 (configuration not stated)	2.4	i	·	·
O=C(OCc1cccc([N+](=O)[O-])c1)c1cnccn1	1.6	i	·	·
O=C(Nc1cccc(C(F)(F)F)c1)c1cc(S(=O)(=O)N2CCCCC2)ccc1N1CCOCC1	·	i	·	·
CC1S/C(=N/N=C/c2ccco2)N(Cc2ccc(F)cc2)C1=O (configuration not stated)	·	i	·	·
Clc1cccc(CSc2nnc(-c3sccc3-n3cccc3)o2)c1	·	i	·	·
CCOc1ccc(C2C(C(=O)c3cccs3)=C(O)C(=O)N2Cc2cccnc2)cc1 (configuration not stated)	·	i	·	·
O=[N+]([O-])c1ccc2nccn2c1	0.76	i	·	·
Cc1ccc(-n2nc3c(=O)n(CCCC(=O)NCc4cccc(F)c4)nc(C)c3c2C)cc1	·	i	·	·
SMILES	KCNQ2 pot	KCNQ2 block	Kir21 confirm	HEK293 ctr	others
CN1CCC(=C(c2ccccc2)c2ccc(Br)cc2)CC1	·	i	38%*	i
CC(OC(=O)c1cccc(-n2cnnn2)c1)C(=O)Nc1cccc(Cl)c1 (configuration not stated)	1.2	i	i	i
O=C(Cn1ncc2c3ccccc3n(Cc3ccccc3)c2c1=O)N1CCN(c2ncccn2)CC1	4.7	i	·	·
Cc1nc2c(C)cccc2cc1C(=O)N/N=C/c1ccc(O)cc1	·	i	·	·
O=C(Nc1cccc(N2C(=O)C3CCCCC3C2=O)c1)c1ccccc1 (configuration not stated)	2.1	i	·	·
C=CCn1c(SCc2c(C)noc2C)nc2ccccc2c1=O	·	i	·	·
O=C(CCn1nc(-c2ccccc2)ccc1=O)N1CCCC1	·	i	·	·
OC(COCc1ccc(Cl)cc1)CN1CCN(CC(O)COCc2ccc(Cl)cc2)CC1 (configuration not stated)	·	i	·	·
Cn1c(CSc2ccccc2)c(C#N)c2ccccc21	0.32	i	·	·
COc1ccc(-c2nc3ccccc3n2Cc2ccccc2)cc1	·	i	·	·
Cc1ccc(OCC(=O)OC2CCS(=O)(=O)C2)cc1 (configuration not stated)	0.74	i	·	·
Oc1ccccc1C1=Nc2ccccc2N=C(c2cccs2)C1	·	i	·	·
Nc1cc(-c2ccc(Br)cc2)nn1S(=O)(=O)c1cccc2nsnc12	6.9*	i	i	i	CHO-K1 Tl ctr=20*;KCNQ1 sel pot=-11;KCNQ2 pot confirm=-4;Kir2-1 sel=-42
Cc1ccccc1N(CC(=O)NC1CCCC1)C(=O)c1oc(C(C)(C)C)cc1C	·	i	·	·
CC1CC(C)CN(S(=O)(=O)c2ccc(NC(=O)C3CSC4(C)CCC(=O)N34)cc2)C1 (configuration not stated)	·	i	·	·
O=C(Nc1ncc(Br)s1)C(Cc1ccccc1)n1cccc1 (configuration not stated)	7.3*	i	i	188%*	CHO-K1 Tl ctr=-4;KCNQ1 sel pot=-5;KCNQ2 pot confirm=8.5*;Kir2-1 sel=-29;KCNQ2 W236L pot=i
Cc1nn(-c2nc3ccccc3s2)c(N)c1-c1ccccc1	1.3	i	·	·
CCCCc1ccc(NC(=O)C2CCCC2)cc1	7*	i	i	i	CHO-K1 Tl ctr=109*;KCNQ1 sel pot=-9;KCNQ2 pot confirm=-2;Kir2-1 sel=-38;KCNQ2 W236L pot=i
Cc1c(-c2ccccc2)nc2ccccc2c1C(=O)O	2.1	i	·	·
COc1ccc(C[C@H]2CN3C(=NC[C@@H]3C(C)C)N2CCNC(=O)CCC2CCCCC2)cc1	·	i	64%*	i
C/C=C/c1ccc(OCCN2CCc3ccccc3C2)c(OC)c1	·	i	·	·
COc1ccc(C[C@H]2CN3C(=NC[C@@H]3Cc3ccccc3)N2C[C@H](C)NC(=O)CCC2CCCCC2)cc1	·	i	38%*	i
COc1ccc(OCCCC(=O)Nc2cccnc2)cc1	·	i	·	·
O=C(CSc1nc2ccccc2s1)NCCOc1ccccc1	·	i	·	·
Oc1c(Br)cc(Br)cc1C=Nc1ccc2[nH]ncc2c1	14*	i	i	i	CHO-K1 Tl ctr=11*;KCNQ1 sel pot=-22;KCNQ2 pot confirm=20*;Kir2-1 sel=-34;KCNQ2 W236L pot=10%*
CCCCCCCCCCOC(=O)Cn1c(COc2ccccc2OC)[n+](C)c2ccccc21	·	i	i	i
Cn1c(CNc2ccc(Cl)cc2)nc2ccccc21	·	i	·	·
CC(NC(=S)NC1CCCCC1)c1ccc(C(C)(C)C)cc1 (configuration not stated)	9.9*	i	i	i	CHO-K1 Tl ctr=-6;KCNQ1 sel pot=-18;KCNQ2 pot confirm=16*;Kir2-1 sel=-34;KCNQ2 W236L pot=i
Cc1[nH]c2ccccc2c1SCC(=O)N1CCCc2ccccc21	·	i	54%*	i
CC(CCc1ccccc1)NCc1cccc2ccccc12 (configuration not stated)	·	i	19%*	i
